# Test results taken from PubChem BioAssay AID1508622 (National Center for Advancing Translational Sciences (NCATS), 2021).
# Active and inactive are the calls of the source. A call without a number means that no potency is given here. The call rests on the fitted dose curve; in most records, active means well fitted activation curve with a large enough effect; inconclusive means small, poorly fitted or top-dose-only effect; inactive means no such curve, though single readings can be large or run the other way.
# Test: Confirmatory qHTS for Identification of Small Molecule Activators of Huntingtin-Antisense Promoter Activity
# Conditions: HEK293 HTT-AS promoter firefly luciferase reporter, 24 h; series mostly up to 57.5 µM
# In short: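 2,500 luciferase reporter HEK293 cells/well; 24 h culture; cpds up to 57.5 uM final, PTC124 50 uM ctrl; 24 h, 37C; Dual-Glo FLuc reagent, 10 min RT; lum. Norm.: vehicle 0%, zero RLU -100%.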
# Potency means the concentration at half of the fitted maximal effect.
row,SMILES,Potency
1,Cc1ccc(-n2ncc3c(N(CCO)Cc4ccccc4)ncnc32)cc1,1.07 µM (active)
2,COc1ccc(-c2cccc(NS(=O)(=O)c3cc(C)c(OC)c(C)c3C)c2)nn1,inactive
3,CCN(C(=O)CSc1nc(-c2ccccc2)no1)c1cccc(C)c1,inactive
4,CCOC(=O)C1CCN(C(=O)Cn2c(-c3cccs3)cc3cc(Cl)ccc32)CC1,inactive
5,CC[C@@H]1C(=O)N(C)c2cnc(Nc3ccc(C(=O)NC4CCC(N5CCN(CC6CC6)CC5)CC4)cc3OC)nc2N1C(C)C (stereo partly specified),inactive
6,Cc1cccc(NS(=O)(=O)c2ccc3c(c2)CCN3C(=O)C2CCC2)c1,inactive
7,COc1ccccc1NC(=O)CSc1oc(-c2ccccc2)nc1S(=O)(=O)c1ccccc1,inactive
8,COc1cc(CN2CCc3nc(N4CCN(c5ccccc5F)CC4)ncc3C2)ccc1OC(C)C,inactive
9,COc1ccc(-c2nc(N3CCOCC3)c3sc(CN(C)c4ncc(C(=O)NO)cn4)cc3n2)cn1,inactive
10,Cc1ccccc1-c1noc(CSc2nc3ccccc3[nH]2)n1,inactive
11,Cc1ccc(Nc2cc(C)nc(-n3nc(C)cc3C)n2)cc1,inactive
12,Cc1ccccc1CN1c2ccccc2-c2nc(SCC(=O)Nc3cc(F)ccc3F)ncc2S1(=O)=O,inactive
13,COc1ccccc1C(=O)Oc1c(Sc2ccccc2)c(C)nn1C(C)(C)C,inactive
14,O=C(NCC1CCN(Cc2ccccc2F)CC1)Nc1ccc(F)c(Cl)c1,inactive
15,CCN(Cc1ccccc1)C(=O)C1CCC(CNS(=O)(=O)c2ccc3c(c2)CCCC(=O)N3)CC1 (stereo unspecified),inactive
16,CCn1c(SCc2cccc(Br)c2)nnc1-c1nonc1NC(C)=O,inactive
